A selection: hits, their analogues and other compounds. The true share with any hit is near 0.4%.
RGS4 inhibitor: Inhibitors of Regulator of G Protein Signaling (RGS) 4: qHTS; Regulator of G-protein signaling 4 (Homo sapiens), P49798; AID 504845, 2011; 390,000 tested, 0.039% active; Transcreener GDP fluorescence polarization, RGS4-accelerated GTP hydrolysis; Potency, µM (doses to about 114 µM), for inactives: at the top dose activity change, negative = inhibition, usual class: inhibitors; further: on the % scale 0 is the no-effect control and ±100 the full control effect; nearly all actives have a fitted effect of over 75% in size
Target sequence (P49798 whole entry, looked up): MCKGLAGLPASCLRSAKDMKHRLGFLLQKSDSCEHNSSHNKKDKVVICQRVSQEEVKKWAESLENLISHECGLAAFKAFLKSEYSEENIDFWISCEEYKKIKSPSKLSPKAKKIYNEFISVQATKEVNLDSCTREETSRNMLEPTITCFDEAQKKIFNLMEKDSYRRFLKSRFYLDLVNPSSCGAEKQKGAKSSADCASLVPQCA
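MLSMR compounds (23 nl, pin-transferred) preincubated 10 min at room temperature with a 500nM (2x) first reagent, then RGS4 at 900nM (2x) plus Transcreener GDP mix added; fluorescence polarization (620/688 nm) read before and after 90 min at 30 °C.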
EPAC1 ag: qHTS for Agonist of cAMP-regulated guanine nucleotide exchange factor 3 (EPAC1): primary screen | EPAC1 agonist qHTS, biochemical assay; response scale: 100% = response to 6.5 mM cAMP | Potency, µM (series often up to 154 µM), for inactives: at the highest dose activation, most hits filed as activators | AID 720707, 2013 | 360,000 tested, 0.073% active | Rap guanine nucleotide exchange factor 3 (Homo sapiens), O95398; further: nearly all actives have a fitted effect of over 60% in size
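Multi-concentration qHTS readout: loss of Rap1B-bound BODIPY-GDP fluorescence driven by 100 nM EPAC1 with excess GDP (50 uM), monitored kinetically at room temperature; agonist response expressed relative to 6.5 mM cAMP.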
ERG-DNA inh: qHTS for Small Molecule Inhibitors of the ERG Ets/DNA interaction | Transcriptional regulator ERG (Homo sapiens), P11308 | fluorescence polarization, His-ERG Ets domain / labelled DNA | Potency, µM (series often up to 76.9 µM), inactives show at the top dose FP activity, negative = inhibition, actives largely listed as inhibitors | 370,000 tested, 0.028% active | AID 624246, 2012; active means well fitted inhibition curve with a large enough effect in the polarisation, with a control signal flat; inconclusive means small, poorly fitted or top-dose-only effect, or effect the other way, or a change in a side signal; inactive means no such curve, though single readings can be large or run the other way; the % refers to the polarisation;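 further: polarization taken with two DNA probes labelled with fluorescein and Texas red; % of control where 0% means no effect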
Target sequence (P11308 whole entry, looked up, the tested form may be a part): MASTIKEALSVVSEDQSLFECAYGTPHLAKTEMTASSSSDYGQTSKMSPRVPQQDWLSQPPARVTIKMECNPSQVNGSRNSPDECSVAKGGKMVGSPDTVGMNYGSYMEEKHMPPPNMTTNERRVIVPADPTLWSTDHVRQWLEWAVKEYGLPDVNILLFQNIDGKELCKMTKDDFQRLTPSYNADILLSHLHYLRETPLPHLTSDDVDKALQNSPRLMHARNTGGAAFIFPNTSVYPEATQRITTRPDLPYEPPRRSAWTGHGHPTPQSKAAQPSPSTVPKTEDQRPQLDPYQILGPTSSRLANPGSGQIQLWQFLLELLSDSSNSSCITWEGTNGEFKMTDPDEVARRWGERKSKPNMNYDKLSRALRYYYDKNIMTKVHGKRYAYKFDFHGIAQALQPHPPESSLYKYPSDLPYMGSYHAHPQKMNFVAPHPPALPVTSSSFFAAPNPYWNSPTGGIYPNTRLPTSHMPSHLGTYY
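His-tagged ERG Ets domain (1 uM in the protein solution; 300mM KCl, 50mM Tris-HCl, 1mM EDTA, 1mM DTT, pH 7.5) received compound, then a probe mix of 5 nM fluorescein-DNA and 100nM Texas-615-DNA. Fluorescence polarization was read for both dyes.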
EPAC2 antag: qHTS for Antagonist of cAMP-regulated guanine nucleotide exchange factor 2 (EPAC2): primary screen. 360,000 tested, 0.18% active. Potency, µM (doses to about 114 µM), for inactives: at the top dose activity, negative = inhibition, usual class: inhibitors. EPAC2 GEF exchange of Rap1B-BODIPY-GDP, fluorescence; further: on the % scale 0 is the no-effect control and ±100 the full control effect; nearly all actives have a fitted effect of over 45% in size
EPAC1 antag: qHTS for Antagonist of cAMP-regulated guanine nucleotide exchange factor 3 (EPAC1): primary screen | Potency, µM (titrated, usually from 115 µM), inactives show at the top dose activity change, negative = inhibition, usual class: inhibitors | 360,000 tested, 0.14% active | AID 720709, 2013 | Rap guanine nucleotide exchange factor 3 (Homo sapiens), O95398 | EPAC1 GEF assay, Rap1b-BODIPY-GDP exchange fluorescence;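 further: plate controls were vehicle for no effect and positive control for full effect; nearly all actives have a fitted effect of over 50% in size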
EPAC2 agonist: qHTS for Agonist of cAMP-regulated guanine nucleotide exchange factor 4 (EPAC2): primary screen; Rap guanine nucleotide exchange factor 4 (Homo sapiens), Q8WZA2; EPAC2 activation, biochemical qHTS; response scale: 100% = 6.5 mM cAMP response; Potency, µM (series often up to 154 µM), without a hit: at the highest dose activation, hits mostly activators; 360,000 tested, 0.079% active; further: nearly all actives have a fitted effect of over 50% in size
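Each well held 100 nM EPAC2, 250 nM RAP1B-BODIPY-GDP and 50 uM GDP. Fluorescence, read at 5-min intervals to 30 min, was referenced to a 6.5 mM cAMP positive control.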
* marks the source's active call; other numbers are inactive results; u = inconclusive; x = no result shown; [ ] = dose if it differs, or a comment. Unless noted, the call rests on the fitted dose curve; in most records, active means well fitted curve in the direction sought with a large enough effect; inconclusive means small, poorly fitted or top-dose-only effect, or another doubt; inactive means no such curve, though single readings can be large; an effect the other way counts as inactive or inconclusive. Potency means the concentration at half of the fitted maximal effect.

SMILES | RGS4 inhibitor | EPAC1 ag | ERG-DNA inh | EPAC2 antag | EPAC1 antag | EPAC2 agonist
CC1=CC(C)(C)N(C(=O)c2ccc(F)cc2)c2cc3c(cc21)OCO3 | 3.2% | 11.1% | -7.1% | 50.1µM* | -19.5% | 9.9%
CCN(CC)C1CCN(Cc2c(C(=O)N3CCCCCCC3)nc3ccc(Cl)cn23)C1 (stereo not given) | -1.5% | 1.1% | 1.9% | -0.4% | 3.6% | -1.4%
Cc1onc(-c2ccccc2Cl)c1C(=O)NCCn1c(C)cc2ccccc21 | -7.6% | -6.5% | 31.6µM* | -23.6% | u | 7.2%
CCCCc1cc(=O)oc2cc(C)cc(OCC(=O)N[C@@H](CSCc3ccccc3)C(=O)O)c12 | -15.1% | -8.5% | -10.8% | u | -23.0% | -4.2%
CCCN1CNc2c(c(=O)[nH]c(=S)n2CCc2cc(C)cc(C)c2)C1 | -12.9% | x | x | x | x | x
CSc1nsc(/C=C/Nc2ccc(O)cc2C)c1C#N | u | -5.5% | 8.91µM* | 27.4% | -0.5% | 6.9%
Cc1ccc(C(=O)c2cn(Cc3ccccc3F)c3cc4c(cc3c2=O)OCO4)cc1 | -19.9% | x | 7.1% | x | x | x
COc1ccc(NC(=O)C2CCN(C(=O)c3sc4nc[nH]c(=O)c4c3C)CC2)c(OC)c1 | -53.3% | x | 0.6% | x | x | x
COc1ccc(NC(=O)C2=C(C)Nc3ncnn3C2c2ccc(O)cc2)cc1 (stereo not given) | -1.0% | x | -2.0% | x | x | x
CCOC(=O)c1c(-c2ccccc2)csc1NC(=O)C(C)NCc1ccco1 (stereo not given) | 0.2% | 16.1% | -4.4% | 44.7µM* | u | 1.3%
CCCCCCCCCCCCCCCC(=O)NCC(COP(=O)([O-])OCC[N+](C)(C)C)OCC (stereo not given) | 21.2µM* | x | x | x | x | x
CCc1ccc(S(=O)(=O)/N=C2/C=C(Sc3ncn[nH]3)C(=O)c3ccccc32)cc1 | -136.9% | 0.7% | -6.4% | 39.8µM* | u | 9.8%
COc1ccc(C(NC(=O)c2cc(OC)ccc2OC)c2ccccc2)cc1 (stereo not given) | 14.2% | 11.8% | 5.6% | 44.7µM* | -23.7% | 10.7%
N#C/C(=C\c1cn(CCOc2ccccc2F)c2ccccc12)C(=O)NCc1cccs1 | 13.6% | 0.7% | 1.6% | -18.6% | -6.0% | -2.8%
COc1cc(/C=C(\C#N)c2nc3ccc(C)cc3[nH]2)cc([N+](=O)[O-])c1O | -11.8% | -2.8% | -8.7% | u | 28.2µM* | 6.3%
CCc1ccc(S(=O)(=O)/N=C2\C=C(Nc3ccc(O)cc3)C(=O)c3ccccc32)cc1 | -27.9% | -2.8% | u | -23.6% | u | 10.8%
COc1cccc2c1C(=O)c1c(O)c3c(c(O)c1C2=O)CC(O)(C(C)=O)CC3OC1CC(O)C(O)C(C)O1 (stereo not given) | -31.4% | 34.6% | 2.51µM* | -1.1% | 31.4% | -4.8%
CCc1ccccc1NC(=O)CCC(=O)N1CC(C)Oc2ccc(C)cc21 (stereo not given) | 5.6% | x | 9.1% | x | x | x
C=C1CCN(C(CC(C)C)C(=O)O)S(=O)(=O)c2ccccc21 (stereo not given) | -11.6% | x | x | x | x | x
CC(=O)c1ccc(N2C(=O)C3C(C2=O)C(C(=O)c2ccc(Cl)cc2)N2CCCC32)cc1 (stereo not given) | -26.0%[11.4 µM] | u | 14.4% | 239.9% | -17.4% | 100µM*
COc1cccc(CNC(=O)NCc2noc3ccc(C)cc23)c1 | 13.0% | x | 1.1% | x | x | x
N#Cc1cc(C(=O)c2cc(F)ccc2O)cn(-c2nccs2)c1=O | -11.3% | u | 16.0% | 76.2% | 35.7% | 112µM*
CCc1ccccc1NC(=O)C(CC)Sc1ncnc2c1sc1ccccc12 (stereo not given) | 9.4% | x | 0.1% | x | x | x
CC1CCN(C(=O)CSc2nnc(CN3CCOCC3)n2-c2ccccc2)CC1 | 20.1% | 8.6% | 0.3% | 2.2% | 31.6µM* | -5.9%
Cc1cc(C)c(C(=O)c2cccs2)c(C)c1 | -11.7% | 3.2% | 2.1% | 28.2µM* | 6.2% | 5.7%
SMILES | RGS4 inhibitor | EPAC1 ag | ERG-DNA inh | EPAC2 antag | EPAC1 antag | EPAC2 agonist
Cc1ccccc1Nc1c(-c2ccc(O)cc2)nc2c(C)cccn12 | 0.5% | x | 1.0% | x | x | x
O=C(CSc1nc(O)cc(=O)n1-c1ccccc1)Nc1ccc2c3c(cccc13)CC2 | -7.8% | -2.5% | 11.0% | 0.5% | 79.4µM* | 4.3%
O=C(CSc1nc2ccsc2c(=O)n1CC1CCC(C(=O)O)CC1)c1ccc(Cl)cc1 (stereo not given) | -5.9% | u | -7.6% | -14.4% | 56.2µM* | 18.7%
CC(=O)NCCn1c(C)cc2ccccc21 | -16.8% | -2.4% | -28.8% | 13.1% | u | -4.3%
COc1ccc(CCn2c3c(c(=O)[nH]c2=S)CN(Cc2ccccc2)CN3)cc1OC | -3.3% | x | x | x | x | x
CN(C)c1ccc(-c2cc3ccccc3c(=O)o2)cc1 | -31.3% | -0.6% | -1.7% | 93.8% | 11.7% | 100µM*
CCCN1CC=C2C(C#N)=C(N)C(C#N)(C#N)C(c3cccc(OC)c3OC)C2C1 (stereo not given) | -23.6% | u | x | 22.4µM* | -7.7% | 7.0%
O=C(O)C(Cc1c[nH]c2ccccc12)NS(=O)(=O)c1cccc(Cl)c1Cl (stereo not given) | 11.5% | 1.7% | -3.2% | 44.7µM* | -14.3% | 10.6%
CCC(C)n1c(=N)c(C#N)cc2c(=O)n3ccccc3nc21 (stereo not given) | -2.0% | -7.2% | 4.7% | 87.1% | 6.8% | 56.2µM*
O=[N+]([O-])c1cc(Cl)ccc1NCCc1ccccn1 | 3.9% | -1.5% | -4.3% | 56.2µM* | -13.5% | -3.1%
CCOC(=O)c1[nH]c2ccc(C(=O)OC)cc2c1C(=O)OCC | -8.2% | -7.9% | -2.3% | -9.6% | -9.6% | 1.1%
Clc1ccc(-c2nc3sccn3c2/C=N/OCc2ccc(Cl)c(Cl)c2)cc1 | 2.99µM* | x | x | x | x | x
Nc1ccc2c(c1)C(=O)C(=O)c1ccccc1-2 | u | -8.8% | -0.5% | 8.91µM* | u | -12.2%
N#Cc1ccc2[nH]cc(CCO)c2c1 | -1.0% | 14.4% | 3.2% | -0.8% | -4.2% | 7.0%
CCOC(=O)C1CCCN(c2nc3ccccc3nc2C(C#N)C(=O)OC(C)C)C1 (stereo not given) | 18.9% | -54.4% | -1.1% | -29.0% | 89.1µM* | -2.1%

Screens from PubChem BioAssay.
